Out of some 69,000 compounds screened, about 8,600 (12%) showed an effect of 50% or more. Shown is part of a subset that was picked to be rich in strong results.
Tested on: Plasmodium berghei
Assay: Screen against P. berghei liver stage (PbLuc), transformed with Luciferase, at 10uM
Assay type: functional, HepG2
Settings: tested at 10 uM

Row | SMILES | INHIBITION [%]
1 | O=S(=O)(c1ccccc1)N1CCCC1c1cc[nH]n1 (stereo unspecified) | 18.9
2 | O=S(=O)(CCCN1CCCC(Cn2cncn2)C1)c1ccccc1 (stereo unspecified) | 7.67
3 | CCN1CCN(C(=O)c2ccc3c(c2)NC(=O)CN3)[C@H]2CS(=O)(=O)C[C@H]21 | 73
4 | COc1cc(N2CC[C@@H](OC)[C@@H]2Cc2cnn(C)c2)ncn1 | 23.5
5 | Cc1ccc(Nc2nccc(C3CCN(C(=O)CO)C3)n2)nc1 (stereo unspecified) | 40.6
6 | Cc1ccncc1C(=O)N1C[C@@H]2CN(c3ncccn3)C[C@]2(C(=O)O)C1 | 7.65
7 | Cc1cccc2nc(CN3CCC(N4CCN(C)C4=O)CC3)cn12 | -54.1
8 | CN(C[C@@H]1CCC[C@@H]2CN(Cc3cccnc3)C[C@@H]21)C1CC1 | -5.63
9 | COc1ccc2c(c1)nc1n2[C@@H](CNCc2ncccc2C)COC1 | 51
10 | Cc1ccc2c(c1)C(=O)NCC1(CCN(C(=O)c3sccc3C)CC1)O2 | 41.2
11 | COc1ccc(N(C(=O)Cc2ccc(C)nc2)C(C)C)cc1F | -75
12 | COc1cccnc1-c1ccc(F)c2c1OC(CN)C2 (stereo unspecified) | -66.7
13 | CC(C)N1CCC2(CC1)CC(NCc1ccccn1)c1ccccc1O2 (stereo unspecified) | 7.31
14 | COc1ccc(C(=O)NCCCNc2ccc(C(F)(F)F)cn2)cc1 | 34.15
15 | Cc1cc(N2CCC(N(C)C(=O)c3ccc(C#N)cc3)CC2)nc(C)n1 | 81.1
16 | O=S(=O)(N1CCCCC1)N1CCc2nc(C3CCNCC3)ncc2C1 | 22.2
17 | Cc1noc(CN2Cc3ccccc3CC2c2nnc(C)o2)n1 (stereo unspecified) | 20.2
18 | CC(O)CN1CCN(C(=O)c2cnc(OC(C)C)c(Cl)c2)CC1 (stereo unspecified) | 40.5
19 | c1nc2c(c(C3CCOC3)n1)CCN(Cc1ccoc1)CC2 (stereo unspecified) | 12.1
20 | CCSC1=Nc2c(cnn2-c2ccc(Cl)cc2)C2=NCCCN12 | -37.1
21 | CNC(=O)C(C)(C)N1CCC[C@H]1C(=O)NCC(C)C | 27.2
22 | O=C(Cc1ccc2c(c1)CCCC2)N[C@@H]1CC[C@@H](n2ccnc2)[C@@H]1O | 64.9
23 | COc1ccccc1/C=C/CNCC1CCc2nncn2C1 (stereo unspecified) | 38
24 | CCC1COCCN1C(=O)NCc1nccn1CC(C)C (stereo unspecified) | 8.59

Row | SMILES | INHIBITION [%]
25 | CN(Cc1ccsc1)C(=O)CN1CCOC(Cn2cccn2)C1 (stereo unspecified) | 33
26 | COc1cc(N2C[C@H](C(=O)NCC3CC3)[C@@H]3CCO[C@@H]3C2)ncn1 | -29.3
27 | O=C1NCCN1C1CCCN(Cc2nnc(-c3ccc(F)cc3)o2)C1 (stereo unspecified) | 20.1
28 | O=C1[C@H]2CN(C3CCOCC3)C[C@H]2CN1Cc1ccncc1 | -2.46
29 | CCC(C)C(=O)N(CC(=O)OC)c1cccc(C)n1 (stereo unspecified) | 10.6
30 | Cc1cc(CN2CC[C@H]3[C@H]2CCN3S(C)(=O)=O)oc1C | 16.1
31 | CC(C)Nc1ncnc2c1CCN(C(=O)CCc1ccccc1)CC2 | 61.4
32 | Cc1cccc(CN(C(=O)CS(C)(=O)=O)C(C)C)c1 | -12.9
33 | COCCCNC(=O)c1cc(-c2cnc(N(C)C)nc2)cn1CC1CC1 | -22.1
34 | O=C(Nc1cccnc1N1CCSCC1)c1ccc2c(c1)CCO2 | 39.6
35 | N#Cc1cccc(CN2CC[C@@H]3[C@@H]2CC(=O)N3Cc2ccncc2)c1 | 29.9
36 | CCCC(=O)N1CCCC(c2cc3cccnc3c(O)n2)C1 (stereo unspecified) | 25.8
37 | CS(=O)(=O)c1cccc(C(=O)NCC2(c3ccccc3)CC2)c1 | 86.8
38 | CN1CCN(Cc2cn3c(n2)CN(C2CCOCC2)CC3)CC1 | 11.6
39 | CN(C)C(=O)CCc1cncc(C2CCCN2Cc2ccccn2)n1 (stereo unspecified) | -1.85
40 | CN1CCN(c2ccc(C(=O)N3CCCC(c4ncc[nH]4)C3)cc2)CC1 (stereo unspecified) | 3.3
41 | CCS(=O)(=O)N(C)C1CCN(C(=O)c2cccc(Cl)c2)CC1 | 61.8
42 | Cc1ccc2nc(CNc3ccccc3C(=O)NC3CC3)cn2c1 | 7.38
43 | CCCn1cc(-c2cc(-c3cnc(OC)nc3)c(C#N)c(N)n2)c(C)n1 | 25.1
44 | CC(C)(O)CN1CCN(C(=O)c2ccc(Cl)c3cccnc23)CC1 | 36.9
45 | Cc1cc(C2CCN(S(=O)(=O)N(C)C)CC2)ccn1 | 9.05
46 | CN1C(=O)[C@@H]2CC[C@H]1CN(C(=O)c1nnc3n1CCCCC3)C2 | -89.9
47 | COCCN1CCC(c2cncc(-c3cccc(Cl)c3)n2)CC1 | -5.71
48 | CCOC(=O)CC(c1ccc(OC)cc1)c1c(O)n[nH]c1C (stereo unspecified) | -14.9

Row | SMILES | INHIBITION [%]
49 | Cc1cc(N2CCOCC(Cc3ccc4[nH]ccc4c3)C2)ncn1 (stereo unspecified) | 67.7
50 | O=C(Nc1cccnc1)C1=Cc2ccccc2OC1 | -25
51 | Cc1ccc(S(=O)(=O)c2ncccc2CN2CCN(CCO)CC2)cc1 | 68.4
52 | CC(C)CN1CC2(CCN(C(=O)C(O)c3cccc(Cl)c3)CC2)CC1=O (stereo unspecified) | -28.9
53 | Cc1cc(=O)[nH]cc1C(=O)N1Cc2ccccc2N(C)CC1C (stereo unspecified) | 52.6
54 | Fc1ccc2c(c1)C1(CCNCC1)CC2NC1CC1 (stereo unspecified) | 95.5
55 | CN(C)c1ccccc1CN1CCCC(N2CCCC2=O)C1 (stereo unspecified) | 51.7
56 | COc1cc(C(=O)NS(=O)(=O)c2cccc(C#N)c2)cc(OC)c1Br | 34.7
57 | COCC(O)CN(C)C(=O)NCc1ccc(-c2ccn[nH]2)cc1 (stereo unspecified) | 51.7
58 | Cc1nc(Nc2nnc(C)s2)cc(C2CCCN2C2CCCC2)n1 (stereo unspecified) | 28
59 | O=C(CSc1nncs1)N1CCN(Cc2ccc(Cl)s2)CC1 | 2.37
60 | Cc1csc(C(C)(C)NCc2ncc(-c3ccc(F)cc3)o2)n1 | -46.4
61 | COCC(=O)N1CC(C(=O)NCC2CC2)C2(CCOCC2)C1 (stereo unspecified) | 15.8
62 | c1coc(-c2nc(CNC3CCC4(CCNCC4)CC3)no2)c1 | 33.1
63 | CC(NC(=O)CSCC#N)c1cccc(Cl)c1 (stereo unspecified) | -29.7
64 | Cc1cc(C(F)(F)F)nc(CNC(=O)CCn2cccn2)n1 | 58.1
65 | O=C(c1ccncc1)N1CCC2(COc3ncccc3S(=O)(=O)N2)C1 (stereo unspecified) | 25.1
66 | Cc1ccc(NC(=O)N2CCCC(O)C2)c(Br)c1 (stereo unspecified) | -86.5
67 | C=Cn1ncc(CN2C[C@@H]3C[C@@H](O)CN3C[C@H]2Cc2ccccc2)c1C | 13
68 | COCCC(=O)N1CCC(c2nnc(-c3ccsc3)o2)CC1 | 0.75
69 | Cc1cccc(OCCNC(=O)Cn2ccc(C)cc2=O)c1 | 28.7
70 | Cc1cccc(N2CC3(CCN(Cc4nccn4C)C3)CC2=O)c1 (stereo unspecified) | 52
71 | Cn1ccc(C(=O)NCc2ccc(N3CCOCC3)nc2)cc1=O | -29.9

Source: ChEMBL document CHEMBL4513216, “Probing the Open Global Health Chemical Diversity Library for Multistage-Active Starting Points for Next-Generation Antimalarials” (ACS Infect Dis, 2020)
